Screens from PubChem BioAssay.
PLK1 PBD inh: qHTS for Inhibitors of PLK1-PDB (polo-like kinase 1 - polo-box domain): Primary Screen. Serine/threonine-protein kinase PLK1 (Homo sapiens), P53350. Plk1 PBD binding of FITC phosphopeptide, fluorescence polarization. Potency, µM, for inactives: max response, negative = inhibition, hits mostly inhibitors. 2.8% of 360,000 active. AID 720504, 2013; further: series mostly up to about 57 µM; on the % scale 0 is the no-effect control and ±100 the full control effect; nearly all actives have a fitted effect of over 65% in size
VDR inh: Inhibitors of the vitamin D receptor (VDR): qHTS; Vitamin D3 receptor (Homo sapiens), P11473; VDR-SRC2-3 peptide fluorescence polarization, 2 h; Potency, µM, for inactives: max response, negative = inhibition, usual class: inhibitors; 0.93% of 400,000 active; further: on the % scale 0 is the no-effect control and ±100 the full control effect
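Reagent solutions, kept cold and dark, are dispensed first; compounds are then pinned in at 23 nl, plates briefly spun, and incubated 2 h at ambient temperature. Inhibition of VDR–SRC2-3 peptide binding is read by fluorescence polarization.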
L3MBTL1 block: qHTS Assay for the Inhibitors of L3MBTL1; 0.66% of 230,000 active; AlphaScreen L3MBTL1–H3K9me1 peptide binding; Potency, µM (doses to about 57.1 µM), for the others: at the highest dose activity, negative = inhibition, usual class: inhibitors; AID 485360, 2010; further: on the % scale 0 is the no-effect control and ±100 the full control effect; nearly all actives have a fitted effect of over 60% in size
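L3MBTL1 (50 nM) pre-complexed 30 min with biotinylated H3(1-15)K9me1 peptide (75 nM), then compounds added for 30 min at room temperature; AlphaScreen streptavidin donor/nickel chelate acceptor beads (10 ug/mL final) read after 30 min dark incubation.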
JMJD2A Tudor inh: qHTS Assay for Inhibitors of JMJD2A-Tudor Domain; Lysine-specific demethylase 4A (Homo sapiens), O75164; AlphaScreen JMJD2A-Tudor / H3K4me3 peptide binding; Potency, µM (top dose mostly 114 µM), inactives show at the top dose activity change, negative = inhibition, most hits filed as inhibitors; 4.4% of 390,000 active; further: on the % scale 0 is the no-effect control and ±100 the full control effect; nearly all actives have a fitted effect of over 50% in size
BAZ2B block: qHTS Assay for Inhibitors of BAZ2B; Bromodomain adjacent to zinc finger domain protein 2B (Homo sapiens), Q9UIF8; AlphaScreen BAZ2B-H3K14Ac peptide displacement; Potency, µM (top dose mostly 114 µM), for inactives: at the highest dose activity change, negative = inhibition, most hits filed as inhibitors; 4.4% of 360,000 active; AID 504333, 2011; further: on the % scale 0 is the no-effect control and ±100 the full control effect; nearly all actives have a fitted effect of over 60% in size
Target sequence (Q9UIF8 whole entry, looked up, the tested form may be a part): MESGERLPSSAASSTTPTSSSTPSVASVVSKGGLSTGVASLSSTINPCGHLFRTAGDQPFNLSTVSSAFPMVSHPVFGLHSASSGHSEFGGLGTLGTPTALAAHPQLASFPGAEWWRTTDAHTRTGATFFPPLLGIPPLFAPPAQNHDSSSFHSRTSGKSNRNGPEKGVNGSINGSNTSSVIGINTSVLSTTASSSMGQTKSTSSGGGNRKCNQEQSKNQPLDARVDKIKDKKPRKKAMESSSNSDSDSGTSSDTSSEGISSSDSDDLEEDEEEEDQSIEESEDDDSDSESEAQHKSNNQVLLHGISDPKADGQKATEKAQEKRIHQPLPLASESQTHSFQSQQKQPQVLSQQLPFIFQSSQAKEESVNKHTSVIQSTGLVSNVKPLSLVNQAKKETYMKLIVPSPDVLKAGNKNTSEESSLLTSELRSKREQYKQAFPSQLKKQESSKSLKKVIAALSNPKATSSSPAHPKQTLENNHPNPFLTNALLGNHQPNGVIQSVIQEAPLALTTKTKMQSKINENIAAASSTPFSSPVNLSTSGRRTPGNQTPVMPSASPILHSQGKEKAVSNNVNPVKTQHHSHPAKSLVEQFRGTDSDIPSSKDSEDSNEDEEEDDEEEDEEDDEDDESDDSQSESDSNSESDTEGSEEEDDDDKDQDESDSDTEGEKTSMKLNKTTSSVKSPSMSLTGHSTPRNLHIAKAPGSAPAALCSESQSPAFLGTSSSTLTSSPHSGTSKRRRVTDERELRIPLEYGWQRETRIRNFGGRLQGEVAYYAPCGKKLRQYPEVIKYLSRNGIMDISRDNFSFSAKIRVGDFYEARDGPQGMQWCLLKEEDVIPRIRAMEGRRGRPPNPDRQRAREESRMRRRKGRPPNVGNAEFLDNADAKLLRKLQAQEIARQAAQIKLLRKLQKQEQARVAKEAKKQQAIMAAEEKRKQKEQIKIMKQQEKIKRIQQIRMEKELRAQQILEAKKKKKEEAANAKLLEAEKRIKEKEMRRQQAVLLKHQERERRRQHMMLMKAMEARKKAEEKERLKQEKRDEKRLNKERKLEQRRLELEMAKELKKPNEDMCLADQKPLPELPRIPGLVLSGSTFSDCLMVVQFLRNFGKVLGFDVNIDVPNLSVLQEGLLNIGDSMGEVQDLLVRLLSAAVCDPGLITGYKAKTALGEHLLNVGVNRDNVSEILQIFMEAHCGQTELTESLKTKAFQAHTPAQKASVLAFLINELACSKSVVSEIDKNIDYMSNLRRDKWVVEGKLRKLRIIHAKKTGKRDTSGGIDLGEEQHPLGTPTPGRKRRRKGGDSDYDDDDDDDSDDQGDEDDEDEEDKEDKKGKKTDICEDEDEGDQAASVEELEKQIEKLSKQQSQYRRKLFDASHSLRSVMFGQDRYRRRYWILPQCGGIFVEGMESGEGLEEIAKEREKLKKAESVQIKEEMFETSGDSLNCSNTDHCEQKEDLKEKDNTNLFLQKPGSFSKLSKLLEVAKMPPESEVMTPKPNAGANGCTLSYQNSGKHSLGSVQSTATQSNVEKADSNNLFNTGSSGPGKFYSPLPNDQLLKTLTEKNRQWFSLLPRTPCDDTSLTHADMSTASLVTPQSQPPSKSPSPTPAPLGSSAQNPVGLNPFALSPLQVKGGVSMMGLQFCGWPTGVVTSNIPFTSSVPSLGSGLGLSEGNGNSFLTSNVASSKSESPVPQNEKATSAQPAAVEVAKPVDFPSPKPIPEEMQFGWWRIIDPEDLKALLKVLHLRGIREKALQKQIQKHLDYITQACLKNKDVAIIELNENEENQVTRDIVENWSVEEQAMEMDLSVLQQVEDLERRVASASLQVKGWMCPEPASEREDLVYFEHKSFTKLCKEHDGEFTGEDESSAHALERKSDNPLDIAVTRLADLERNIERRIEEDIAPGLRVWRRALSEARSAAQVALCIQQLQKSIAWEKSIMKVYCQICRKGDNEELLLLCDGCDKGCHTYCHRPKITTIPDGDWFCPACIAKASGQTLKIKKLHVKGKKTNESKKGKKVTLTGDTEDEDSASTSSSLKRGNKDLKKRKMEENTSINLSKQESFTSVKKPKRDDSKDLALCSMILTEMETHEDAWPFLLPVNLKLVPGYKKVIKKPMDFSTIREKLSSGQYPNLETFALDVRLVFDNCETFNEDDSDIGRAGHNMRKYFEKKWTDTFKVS
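AlphaScreen displacement: compounds (up to 110uM) incubated 30 min at room temperature with a preformed 50 nM BAZ2B/50 nM biotinylated H3K14Ac peptide complex in PBS pH 7.4 with Tween-20. Donor and acceptor beads at 10 ug/mL final added, 20 min light-protected before reading.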
HP1b binding inh: HTS for Inhibitors of HP1-beta Chromodomain Interactions with Methylated Histone Tails | Chromobox protein homolog 1 (Homo sapiens), P83916 | AlphaScreen HP1-beta / biotin-H3K9me3 peptide binding | Potency, µM (doses to about 114 µM), without a hit: at the highest dose activity change, negative = inhibition, actives largely listed as inhibitors | 0.56% of 390,000 active | AID 540317, 2011; further: nearly all actives have a fitted effect of over 70% in size
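AlphaScreen: HP1-beta (50 nM) preformed 30 min with biotin-H3(1-18)K9me3 peptide (50 nM) in PBS pH 7.4, 0.01% Tween-20. Compound added for 30 min at RT, then streptavidin donor/nickel chelate acceptor beads (10 ug/mL) for 30 min.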
The depositor's hits bear a star; ? = inconclusive; · = no result given; [ ] = dose if it differs, or a comment. Hits are enriched below; roughly 6.9% of the tested compounds scored in any of these assays. The call rests on the fitted dose curve; in most records, active means well fitted curve in the direction sought with a large enough effect; inconclusive means small, poorly fitted or top-dose-only effect, or another doubt; inactive means no such curve, though single readings can be large; an effect the other way counts as inactive or inconclusive. Potency means the concentration at half of the fitted maximal effect.

SMILES | PLK1 PBD inh | VDR inh | L3MBTL1 block | JMJD2A Tudor inh | BAZ2B block | HP1b binding inh
COc1ccc(/C=N\N=C2/SC(CC(=O)O)C(=O)N2c2ccc(O)cc2)cc1OC (stereo not drawn) | -1.6% | -8.9% | 12.8% | 6.1% | 4.1% | 21.8%
CC1CCC(NC(=O)CCS(=O)(=O)c2ccc3c(c2)CCN3C(=O)C2CC2)CC1 (stereo not drawn) | -10.8% | -7.6% | · | -20.3% | -3.4% | -5.5%
CC(=O)N(/N=C1\Sc2ccccc2C1=O)c1cccc(C)c1 | -5.3% | -7.8% | -18.2% | -34.5% | 39.8µM* | -16.3%
COc1ccc(/C=C/C(=O)Oc2cccc(/C=N/NC(=O)COc3c(C)cccc3C)c2)cc1 | -12.0% | -14.7% | -1.9% | 2.5% | 100µM* | 19.7%
O=C(COC(=O)Cc1n[nH]c(=O)c2ccccc12)Nc1ccc(Cl)cc1F | -6.5% | -13.9% | 5.6% | -10.9% | · | 23.0%
COc1cccc(C2C3(C#N)C(N)=NC(OC)(OC)C23C#N)c1 (stereo not drawn) | -1.1% | -7.9% | 1.1% | -3.8% | 0.3%[57.1 µM] | 19.5%
CCCOc1ccc(OC(=O)c2sc3ncn(Cc4cccc(F)c4)c(=O)c3c2C)cc1 | · | 8.4% | · | 1.3% | 9.7% | 38.9%
CC(=O)N1CC[C@H]2CC(=O)CC[C@@]21C | · | 0.2% | · | · | · | ·
Cc1ccc(NC(=O)C2CCC(CNS(=O)(=O)c3ccc4c(c3)CCCC(=O)N4)CC2)cc1F (stereo not drawn) | · | 3.9% | · | -4.2% | 1.5% | 4.1%
O=C1CC(=O)OC(c2ccc([N+](=O)[O-])cc2)O1 | 5.97µM* | · | · | · | · | ·
COc1ccc(CN2CCCC(C(=O)c3cccc(OC(C)C)c3)C2)cc1Cn1cccn1 (stereo not drawn) | -7.8% | -9.7% | -14.4% | -27.4% | ? | 23.3%
Cc1ccccc1NC(=S)NCc1cccn1C | -2.0% | 8.2% | -0.8% | -9.7% | ? | 21.3%
Cc1ccc(N2CC(C(=O)Nc3ccc(S(=O)(=O)N4CCOCC4)cc3)CC2=O)cc1Cl (stereo not drawn) | -8.0% | 1.5% | 3.5% | -15.9% | -5.8% | 6.8%
CCOc1cc(C2C(C(=O)OC)=C(C)NC3=C2C(=O)c2ccccc23)cc(Br)c1OCC (stereo not drawn) | · | ? | · | 12.6µM* | 10µM* | -26.4%
Cc1ccc(C(=O)Nc2ccc(N3CCCC3)cc2)c(C)c1 | -2.3% | -9.3% | -19.5% | 50.1µM* | ? | ?
CC(C)(C)c1ccc(-c2nnc3sc(-c4ccccn4)nn23)cc1 | 21.2µM* | ? | -3.1% | -26.1% | ? | -5.8%
CC(=O)OC1CC(OC(C)=O)[C@]2(C)C(CC(O)[C@]3(C)C2CC[C@@]2(C)C(c4ccoc4)OC(=O)C4O[C@]432)C1(C)C (stereo partly drawn) | · | 10.8% | · | · | · | ·
O=S(=O)(c1cnc2ccccc2c1)N1CCN(c2nc(-c3cccs3)nc3ccccc23)CC1 | · | -3.3% | · | -18.4% | · | 30.6%
CC1=C(C(=O)Nc2ccccc2F)C(c2cccs2)C2=C(CCCC2=O)N1 (stereo not drawn) | 23.8µM* | ? | -1.3% | ? | -13.5% | 26.7%
Cc1ccc(SCc2cc(=O)[nH]c(/N=C(\N)Nc3ccccc3Sc3ccccc3)n2)cc1 | -6.4% | -6.0% | 4.2% | -18.8% | 4.3% | 25.4%
O=C(N/N=C/c1coc2ccc(Cl)cc2c1=O)c1cc(O)cc(O)c1 | 26.7µM* | -5.6% | · | -35.6% | ? | 11.7%
COC(=O)C1=C(C)NC(=S)NC1c1ccc(-c2cc(Cl)ccc2Cl)o1 (stereo not drawn) | -21.4% | ? | · | -23.8% | -31.6% | 14.8%
N#C/C(=N\Nc1ccc(Cl)cc1)C(=O)c1ccsc1 | -18.0% | -14.3% | -0.6% | ? | 25.1µM* | ?
